# Reference: PubChem BioAssay (NCATS)
# Inconclusive results are not listed. Values without a mark were called inactive. Active and inactive are the calls of the source. Calls follow the shape of the dose curve; as a rule, active = well fitted curve in either direction with a large enough effect (not every such curve was filed as active); inconclusive = small, poorly fitted or top-dose-only effect, or another doubt; inactive = flat fitted curve, though single readings scatter.
# Molecular target: Mitogen-activated protein kinase 10 (Mus musculus) (UniProt Q61831)
# Assay: JNK3 AlphaScreen Assay (AID 530);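 also: kinase came from lysate of stimulated human HepG2 cells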
# Settings: JNK3 lysate, c-Jun phosphorylation; series mostly up to 57.1 µM; activity change, negative = inhibition: at the top concentration
# From the text: NIH Chemical Genomics Center [NCGC]
# NIH Molecular Libraries Screening Centers Network [MLSCN]
# The c-jun N-terminal kinase (JNK) family are serine/threonine protein kinases that phosphorylate c-jun, a component of the transcription factor […] (AP-1). JNK kinases are members of the mitogen-activated protein kinase family including the extracellular regulated kinases and p38 kinases. Three JNK genes (JNK 1, 2, and 3) have been identified in humans so far. JNK1 and JNK2 have a broad distribution and JNK3 is primarily found in neuronal tissues and cardiac myocytes.
# JNK3 has been under consideration as a target for the treatment of neurodegenerative disorders. […] JNK pathway is also involved in pathological process in a mouse model of Parkinson's disease (Xia et al., 2001).
# Given these potential tissue distributions and links to neuroprotection, JNK3 inhibitors should provide useful investigational tools to study the role of this kinase in several diseases including, arthritis, stroke, myocardial infarction, ischemic injury and Parkinson's disease.
# A homogeneous AlphaScreen is developed to measure the activity of JNK3. AlphaScreen is a two bead-based proximity-dependent chemical energy transfer luminescent assay platform. The phosphorylation of a biotinylated c-jun substrate by JNK3 can be detected with an antibody raised against phosphorylated c-jun. This process brings streptavidin donor beads and Protein-A acceptor beads to within a proximity range of <200 nm, and subsequently lead a chemical luminescent reaction upon exciting donor beads with 680 nm laser excitation light. Inhibition of JNK3 activity by small molecules and subsequent decrease in the antibody binding to biotinylated c-jun could attenuate or abolish this chemical luminescent reaction.
# Yang DD, Kuan CY, Whitmarsh AJ, Rincon M, Zheng TS, Davis RJ, Rakic P and Flavell RA (1997) Absence of excitotoxicity-induced apoptosis in the hippocampus of mice lacking the Jnk3 gene. Nature 389:865-870. [PMID: 9349820]
# Herdegen T, Claret FX, Kallunki T, Martin-Villalba A, Winter C, Hunter T, and Karin M (1998) Lasting N-terminal phosphorylation of c-Jun and activation of c-Jun N-terminal kinases after neuronal injury. J.Neurosci. 18:5124-5135. [PMID: 9651196]
# Xia XG, Harding T, Weller M, Bieneman A, Uney JB and Schulz JB (2001) Gene transfer of the JNK interacting protein-1 protects dopaminergic neurons in the MPTP model of Parkinson's disease. Proc.Natl.Acad.Sci.U.S.A. 98:10433-10438.
# NCGC Assay Protocol Summary:
# GST-cJun (1-79) (Stratagene, La Jolla CA, #205145) was biotnylated by PerkinElmer (PerkinElmer-BioSignalInc. Montreal, Canada) and was detectable by the streptavidin Donor beads. Anti-(phospho)cJun (Ser73) antibody was from UpState (Charlottesvilles, VA, #06-659). JNK3-containing lysates were generated from HepG2 cells and pre-activated by interleukin1-beta and tumor necrosis factor alpha. All reagents were stored at -20 C before using. Phosphorylated biotinylated-GST-cJun was recognized by Anti-(phospho)cJun (Ser73) antibody and this process brings acceptor and donor beads together. Therefore JNK3 phosphorylation of cJun can be measured by Alpha reading by EnVision (PerkinElmer, Boston, MA).
# The composition of kinase buffer was (in mM) 20 tris- HCl (pH 7.6) 10 MgCl2, 1 DTT, and 0.1 Na3VO4 and 0.01% Tween-20. Beads were diluted in detection buffer containing (in mM) 20 tris-HCl (pH 7.7), 20 NaCl and 80 EDTA and 0.3% BSA. The assay was performed at room temperature. All compounds were screened as titrations from 0.6 nM to 46 uM final concentration. The assay was performed in 1536-well format (white solid bottom and untreated) as follows:
# Sequence,Parameter,Value,Description
# 1,Reagent,3 uL,Biotin-GST-cJun, Anti-(phospho)cJun and pre-activated JNK3-containing lysates
# 2,Compound,23 nL,Final concentration was 0.6nM to 46uM
# 3,Time,15 minutes,Room Temperature
# 4,Reagent,1 uL,ATP final concentration 10uM
# 6,Reagent,0.5 uL,2ng/well bead mixture
# […]
# % is scaled to controls: 0 for no effect and ±100 for the full control effect.
SMILES,"activity change, negative = inhibition",outcome
C[C@H](N)[C@@H](O)c1ccccc1,31.2% [at 25.6 µM],
COP(=O)(OC)[C@@H](O)C(Cl)(Cl)Cl,-2.13% [at 25.6 µM],
CN1CC[C@@]2(CCCN(C(=O)c3csnn3)C2)C1,0.968%,
ClC(Cl)(Cl)c1ccccc1,,inactive
CO[C@H]1C=C2CCN(C)[C@@H]2[C@@H]2c3cc4c(cc3C(=O)O[C@H]21)OCO4,0.377% [at 25.6 µM],
CN(C)[C@@H]1C(=O)C(C(N)=O)=C(O)[C@]2(O)C(=O)C3=C(O)c4c(O)ccc(Cl)c4[C@](C)(O)[C@H]3C[C@@H]12,-0.46% [at 25.6 µM],
CCCCCCCCCc1ccc(O)cc1,-6.44%,
c1ccc(N2CCC3(CCNCC3)CC2)cc1,-22.8%,
COc1ccc(C[C@H]2c3cc(OC)c(OC)cc3CCN2C)cc1OC,,inactive
CNC[C@H](O)c1ccc(O)c(OC)c1,5.61% [at 25.6 µM],
c1cnc(N2CCC3(CCNCC3)CC2)nc1,-8.33%,
CC(C)c1ccc(C(c2c(O)c3ccccc3oc2=O)c2c(O)c3ccccc3oc2=O)cc1,-6.98% [at 11.4 µM],
C=CC(N)=O,,inactive
C=CC(C)=O,-7.72%,
C(#CCN1CCCC1)CN1CCCC1,1.69% [at 25.6 µM],
CO[C@@H](C)[C@](O)(C(=O)OCC1=CCN2CC[C@@H](O)[C@H]12)C(C)C,3.14% [at 25.6 µM],
CN1CC[C@@]2(CCCN(C(=O)c3ccco3)C2)C1,0.198%,
CN1[C@@H]2CC[C@H]1CC(O)C2 (stereo not given in full),3.34% [at 25.6 µM],
C/C=C/c1ccc2c(c1)OCO2,9.93%,
O=[N+]([O-])O[C@H]1CO[C@H]2[C@H]1OC[C@@H]2O[N+](=O)[O-],0.893% [at 25.6 µM],

SMILES,"activity change, negative = inhibition",outcome
COc1ccc(NC(=O)N2CCCC3(CCN(C(=O)Oc4ccccc4)CC3)C2)cc1,-16.9%,
O=S1OCC2C(CO1)C1(Cl)C(Cl)=C(Cl)C2(Cl)C1(Cl)Cl (stereo not given),24.9%,
Cc1cccc(C#N)c1,8.91%,
C[N+](C)(C)Cc1ccccc1,-3.94%,
C[C@@H]1O[C@H](O[C@@H]2CC[C@@]3(C=O)[C@H]4CC[C@@]5(C)[C@@H](C6=CC(=O)OC6)CC[C@@]5(O)[C@@H]4CC[C@]3(O)C2)C[C@H](O)[C@@H]1O,0.283% [at 25.6 µM],
ClC1=C(Cl)C2(Cl)C3C4C=CC(C4)C3C1(Cl)C2(Cl)Cl (stereo not given),-6.9%,
O=NN(CCO)CCO,-4.73%,
COc1cc(C(=O)OC2C[C@H]3CC[C@@H](C2)N3C)ccc1O (stereo not given in full),-3.47% [at 25.6 µM],
ClC(Cl)=C(Cl)Cl,,inactive
O=C(O)COc1ccc(Cl)cc1Cl,11.6%,
C[C@@]12CC[C@H](O)C[C@@H]1CC[C@H]1[C@@H]2C[C@@H](O)[C@]2(C)[C@@H](C3=CC(=O)OC3)CC[C@]12O,-2.09% [at 25.6 µM],
CN1CCCC2(CCN(C(=O)Oc3ccccc3)CC2)C1,1.69%,
CC1=CC(=O)C2=C(C)C[C@@H](O)[C@@H]3[C@@H](OC(=O)[C@H]3C)[C@H]12,5.77% [at 25.6 µM],
CC(=O)OCC(=O)[C@@H]1CC[C@H]2[C@H]3CC[C@H]4C[C@@H](O)CC[C@]4(C)[C@@H]3C(=O)C[C@@]12C,-0.451% [at 25.6 µM],
C/C=C1\C[C@H](C)[C@@](O)(CO)C(=O)OCC2=CCN3CC[C@@H](OC1=O)[C@@H]23,14.1% [at 25.6 µM],
COC1=C[C@H]2C3=C([C@H]2C1=O)[C@H](NC(C)=O)CCc1cc(OC)c(OC)c(OC)c13,-4.76% [at 25.6 µM],
CN1CC[C@@]2(CCCN(C(=O)Oc3ccccc3)C2)C1,-0.0815%,
CN1Cc2c(ccc3c2OCO3)[C@@H]2[C@@H](O)Cc3cc4c(cc3[C@@H]21)OCO4,,inactive
C[C@@]12CC[C@H]3[C@@H](CC[C@]4(O)C[C@H](O)CC[C@@]34C=O)[C@]1(O)CC[C@@H]2C1=CC(=O)OC1,0.767% [at 25.6 µM],
COc1ccc2c(c1OC)CN1CCc3cc4c(cc3[C@H]1C2)OCO4,1.34% [at 25.6 µM],
